About 83,000 compounds went through this panel and 20% of them were active in at least one assay; those are over-represented in the sample as a whole.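 Step 1: grow cells in 96-well plates. Step 2: add test compound at a single concentration. Step 3: incubate 48 h. Step 4: record percent growth.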 Active and inactive are the calls of the source. How the source made its calls: active means growth percent below 10; inactive means the rest.
Experiments:
Test in all cases: NCI-60 one-dose screen, 48 h (100 = growth as untreated, 0 = no growth, -100 = all killed)
SK-MEL-2 melanoma = conditions: 10 µM unless noted
EKVX NSCLC = conditions: 10 µM unless noted
SN12C renal = conditions: 10 µM unless noted
UO-31 renal = conditions: 10 µM unless noted
TK-10 renal = conditions: 10 µM unless noted
ACHN renal = conditions: 10 µM unless noted
CAKI-1 renal = conditions: 10 µM unless noted
A498 renal = conditions: 10 µM unless noted
CCRF-CEM leukemia = conditions: 10 µM unless noted
MOLT-4 leukemia = conditions: 10 µM unless noted
SR leukemia = conditions: 10 µM unless noted
RPMI-8226 leukemia = conditions: 10 µM unless noted
OVCAR-8 ovarian = conditions: 10 µM unless noted
OVCAR-5 ovarian = conditions: 10 µM unless noted
OVCAR-4 ovarian = conditions: 10 µM
SK-OV-3 ovarian = conditions: 10 µM unless noted
IGROV1 ovarian = conditions: 10 µM unless noted
OVCAR-3 ovarian = conditions: 10 µM unless noted
HS 578T breast = conditions: 10 µM unless noted
NCI/ADR-RES ovarian = conditions: 10 µM unless noted

Measured: growth

CCOC(=O)Nc1ccc2c(c1)/C(=N\NC(=S)NC)c1ccccc1-2
inactive: SK-MEL-2 melanoma 101% | EKVX NSCLC 79.7% | SN12C renal 73.8% | UO-31 renal 104% | TK-10 renal 76.7% | ACHN renal 83.7% | CAKI-1 renal 81.4% | A498 renal 33.6% | CCRF-CEM leukemia 61.8% | MOLT-4 leukemia 87.4% | SR leukemia 63.9% | RPMI-8226 leukemia 58.7% | OVCAR-8 ovarian 83% | OVCAR-5 ovarian 97.8% | OVCAR-4 ovarian 92.3% | SK-OV-3 ovarian 112% | IGROV1 ovarian 100% | OVCAR-3 ovarian 95.6% | HS 578T breast 90.4% | NCI/ADR-RES ovarian 76.7%

CCN(CC)c1ccc(/C=C/C=C2\NC(=O)NC2=O)cc1
active: SK-MEL-2 melanoma -13.5% | TK-10 renal 8.35% | NCI/ADR-RES ovarian 3.98%
inactive: EKVX NSCLC 61.5% | SN12C renal 47.4% | UO-31 renal 36.4% | ACHN renal 47.2% | CAKI-1 renal 16.7% | A498 renal 22.4% | CCRF-CEM leukemia 40% | MOLT-4 leukemia 41.1% | SR leukemia 21.1% | RPMI-8226 leukemia 41% | OVCAR-8 ovarian 36% | OVCAR-5 ovarian 58.1% | OVCAR-4 ovarian 50.5% | SK-OV-3 ovarian 29.1% | IGROV1 ovarian 49.7% | OVCAR-3 ovarian 25.5% | HS 578T breast 50.4%

C[C@@H](NC(=O)[C@@H](CC(=O)N1CCC(N2CCCCC2)CC1)N1C(=O)[C@@H](N2C(=O)OC[C@@H]2c2ccccc2)[C@H]1/C=C/c1cccc(Cl)c1)c1ccccc1
active: SR leukemia -22.4%
inactive: SK-MEL-2 melanoma 96.8% | EKVX NSCLC 66.5% | SN12C renal 84.4% | UO-31 renal 58.9% | TK-10 renal 78.9% | ACHN renal 91.6% | CAKI-1 renal 69.7% | A498 renal 84.6% | CCRF-CEM leukemia 50.1% | MOLT-4 leukemia 26.7% | RPMI-8226 leukemia 54.7% | OVCAR-8 ovarian 86.8% | OVCAR-5 ovarian 115% | OVCAR-4 ovarian 78.6% | SK-OV-3 ovarian 86.7% | IGROV1 ovarian 86% | OVCAR-3 ovarian 74.4% | HS 578T breast 63.2% | NCI/ADR-RES ovarian 98%

Oc1cc(Nc2ccnc3cc(Cl)ccc23)c2ncccc2c1
inactive: SK-MEL-2 melanoma 94.4% | EKVX NSCLC 98.5% | SN12C renal 79.3% | UO-31 renal 44.4% | TK-10 renal 109% | ACHN renal 71.1% | CAKI-1 renal 86.2% | A498 renal 100% | CCRF-CEM leukemia 67.9% | MOLT-4 leukemia 68.9% | SR leukemia 37% | RPMI-8226 leukemia 53.5% | OVCAR-8 ovarian 70.3% | OVCAR-5 ovarian 104% | OVCAR-4 ovarian 44.4% | SK-OV-3 ovarian 85.4% | IGROV1 ovarian 94.3% | OVCAR-3 ovarian 81% | HS 578T breast 62.1% | NCI/ADR-RES ovarian 51.8%

COc1ccc2c(c1)C(C)Cc1c(Cl)nc(C)nc1N2C (stereo not given)
inactive: SK-MEL-2 melanoma 37.3% | EKVX NSCLC 34.4% | SN12C renal 32.6% | UO-31 renal 50.9% | TK-10 renal 44.4% | ACHN renal 55.2% | CAKI-1 renal 25.4% | CCRF-CEM leukemia 14.7% | MOLT-4 leukemia 20.3% | SR leukemia 14.6% | RPMI-8226 leukemia 29.4% | OVCAR-8 ovarian 24.2% | OVCAR-5 ovarian 56.2% | OVCAR-4 ovarian 54.9% | SK-OV-3 ovarian 19.1% | IGROV1 ovarian 55.7% | HS 578T breast 27.3%
active: A498 renal -5.78% | OVCAR-3 ovarian 6.18% | NCI/ADR-RES ovarian 4.74%

COc1ccc(C(=O)CCC(=O)O)cc1
inactive: SK-MEL-2 melanoma 102% | EKVX NSCLC 78.7% | SN12C renal 89% | UO-31 renal 71.7% | TK-10 renal 105% | ACHN renal 100% | CAKI-1 renal 98.4% | A498 renal 104% | CCRF-CEM leukemia 48.6% | MOLT-4 leukemia 86.2% | SR leukemia 99.7% | RPMI-8226 leukemia 87.3% | OVCAR-8 ovarian 71.4% | OVCAR-5 ovarian 88.3% | OVCAR-4 ovarian 64.8% | SK-OV-3 ovarian 115% | IGROV1 ovarian 96.8% | OVCAR-3 ovarian 79% | HS 578T breast 105% | NCI/ADR-RES ovarian 83.6%

O=C1COCCN1c1ccc(NCc2cn(Cc3ccc(F)cc3)c3ccccc23)cc1
active: TK-10 renal -32.3% | CAKI-1 renal -37.8% | A498 renal -91.7% | OVCAR-5 ovarian -40.3% | OVCAR-4 ovarian -6.07% | IGROV1 ovarian -18.9% | OVCAR-3 ovarian 3.96%
inactive: SK-MEL-2 melanoma 56.7% | EKVX NSCLC 91% | SN12C renal 64.3% | UO-31 renal 40.6% | ACHN renal 61.6% | CCRF-CEM leukemia 92.9% | MOLT-4 leukemia 102% | SR leukemia 94.4% | RPMI-8226 leukemia 41.7% | OVCAR-8 ovarian 70.5% | SK-OV-3 ovarian 20.3% | HS 578T breast 72% | NCI/ADR-RES ovarian 72.1%

CS(=O)(=O)c1cccnn1
inactive: SK-MEL-2 melanoma 98.8% | EKVX NSCLC 76.9% | SN12C renal 89.1% | UO-31 renal 79.9% | TK-10 renal 109% | ACHN renal 97.7% | CAKI-1 renal 73.6% | A498 renal 66.7% | CCRF-CEM leukemia 84.9% | MOLT-4 leukemia 132% | SR leukemia 167% | RPMI-8226 leukemia 97% | OVCAR-8 ovarian 106% | OVCAR-5 ovarian 81.1% | OVCAR-4 ovarian 80.9% | SK-OV-3 ovarian 116% | IGROV1 ovarian 78% | OVCAR-3 ovarian 103% | HS 578T breast 89.2% | NCI/ADR-RES ovarian 96%

O=C(Nc1cc(F)cc2cccnc12)c1cnc(N2CCNCC2)cn1
active: OVCAR-3 ovarian 6.04%
inactive: SK-MEL-2 melanoma 104% | EKVX NSCLC 82.7% | SN12C renal 75% | UO-31 renal 29% | TK-10 renal 66.6% | ACHN renal 28.4% | CAKI-1 renal 52.4% | A498 renal 88.7% | CCRF-CEM leukemia 26.3% | MOLT-4 leukemia 24.5% | SR leukemia 29.5% | RPMI-8226 leukemia 93.1% | OVCAR-8 ovarian 72.4% | OVCAR-5 ovarian 83.4% | OVCAR-4 ovarian 11.2% | SK-OV-3 ovarian 100% | IGROV1 ovarian 43.5% | HS 578T breast 82.2% | NCI/ADR-RES ovarian 87.6%

CCCCC(CCCCCC(CCCC)C1NC(C)Cc2cc(OC)c(OC)cc21)C1NC(C)Cc2cc(OC)c(OC)cc21 (stereo not given)
active: SK-MEL-2 melanoma -81.9% | EKVX NSCLC -61.2% | SN12C renal -21.3% | UO-31 renal -83.5% | TK-10 renal -94.5% | ACHN renal -100% | CAKI-1 renal -63.9% | A498 renal -12.3% | CCRF-CEM leukemia -43.3% | MOLT-4 leukemia -63% | SR leukemia -79.2% | RPMI-8226 leukemia -48.3% | OVCAR-8 ovarian -74.3% | OVCAR-5 ovarian -96.4% | OVCAR-4 ovarian -90.1% | SK-OV-3 ovarian -87.3% | IGROV1 ovarian -34.8% | OVCAR-3 ovarian -94.2% | HS 578T breast -38.6% | NCI/ADR-RES ovarian -88.3%

COc1ccc(C(=O)CSc2nccc(Nc3ccc(C(=O)O)cc3)n2)cc1
inactive: SK-MEL-2 melanoma 103% | EKVX NSCLC 103% | SN12C renal 99.3% | UO-31 renal 82% | TK-10 renal 103% | ACHN renal 101% | CAKI-1 renal 97.7% | A498 renal 106% | CCRF-CEM leukemia 105% | MOLT-4 leukemia 106% | SR leukemia 91.4% | RPMI-8226 leukemia 109% | OVCAR-8 ovarian 94.8% | OVCAR-5 ovarian 103% | OVCAR-4 ovarian 108% | SK-OV-3 ovarian 99.1% | IGROV1 ovarian 91.8% | OVCAR-3 ovarian 100% | HS 578T breast 84.4% | NCI/ADR-RES ovarian 103%

COc1ccc2nc3cc(Cl)ccc3c(Nc3ccc(O)cc3)c2c1
inactive: SK-MEL-2 melanoma 110% | EKVX NSCLC 94.5% | SN12C renal 67.2% | UO-31 renal 62.1% | TK-10 renal 88% | ACHN renal 66.6% | CAKI-1 renal 71.5% | A498 renal 57.2% | CCRF-CEM leukemia 23.9% | RPMI-8226 leukemia 68.6% | OVCAR-8 ovarian 68.5% | OVCAR-5 ovarian 104% | OVCAR-4 ovarian 90.4% | SK-OV-3 ovarian 93.3% | IGROV1 ovarian 71.3% | OVCAR-3 ovarian 83% | HS 578T breast 76.2% | NCI/ADR-RES ovarian 71.2%
active: MOLT-4 leukemia 9.49% | SR leukemia -22.2%

COC(=O)C(=Cc1ccccc1[N+](=O)[O-])C(=O)OC
inactive: SK-MEL-2 melanoma 73.5% | EKVX NSCLC 51.4% | SN12C renal 51.1% | UO-31 renal 31.2% | TK-10 renal 14.7% | ACHN renal 48.7% | CAKI-1 renal 31.2% | A498 renal 69.1% | OVCAR-8 ovarian 49.8% | OVCAR-5 ovarian 56.6% | OVCAR-4 ovarian 21.6% | SK-OV-3 ovarian 69.7% | IGROV1 ovarian 37.9% | HS 578T breast 34.5% | NCI/ADR-RES ovarian 21.9%
active: CCRF-CEM leukemia -1.09% | MOLT-4 leukemia 4.68% | SR leukemia -22.3% | RPMI-8226 leukemia -18.6% | OVCAR-3 ovarian -17.9%

Cc1ccc2c(c1)C(C)Cc1c(Cl)ncnc1N2C (stereo not given)
active: SK-MEL-2 melanoma -21.4% | A498 renal -19.2% | OVCAR-3 ovarian 6.8%
inactive: EKVX NSCLC 22.2% | SN12C renal 32.8% | UO-31 renal 18% | TK-10 renal 18.3% | ACHN renal 32% | CAKI-1 renal 31% | CCRF-CEM leukemia 49.7% | MOLT-4 leukemia 13.6% | SR leukemia 22.6% | RPMI-8226 leukemia 28.2% | OVCAR-8 ovarian 11.9% | OVCAR-5 ovarian 40.4% | OVCAR-4 ovarian 19.5% | SK-OV-3 ovarian 15.7% | IGROV1 ovarian 61% | HS 578T breast 32.7% | NCI/ADR-RES ovarian 10.7%

O=C(N[C@@H]1CCCc2ccccc21)[C@H](CCC(=O)N1CCN(C2CCCCC2)CC1)N1C(=O)[C@@H](N2C(=O)OC[C@@H]2c2ccccc2)[C@H]1/C=C/c1ccccc1
inactive: SK-MEL-2 melanoma 20.6% | EKVX NSCLC 51.2% | SN12C renal 25.4% | UO-31 renal 21% | TK-10 renal 47% | ACHN renal 36.4% | CAKI-1 renal 37.9% | A498 renal 31.8% | CCRF-CEM leukemia 22.8% | OVCAR-8 ovarian 54.4% | OVCAR-5 ovarian 93.5% | OVCAR-4 ovarian 36.8% | SK-OV-3 ovarian 70.6% | IGROV1 ovarian 49.3% | OVCAR-3 ovarian 32.5% | HS 578T breast 48.1% | NCI/ADR-RES ovarian 33.3%
active: MOLT-4 leukemia -1.99% | SR leukemia -25.1% | RPMI-8226 leukemia -13.9%
